Assays:
Conditions in all cases: concentration: 10 µM; 24 h
[1] = test system: HCC1569; test: cell number relative to DMSO (% of DMSO); higher = more cells (less growth inhibition / toxicity)
Outline: (§1)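 Compounds were applied at 10 µM for 24 h at 37 °C, in triplicate, to HCC1569 and TDF cells. The cells were then fixed and stained for H1.0, and nuclei were counterstained with DAPI. Nuclear H1.0 intensity or cell number is reported relative to the plate control as a percent, taking the median of replicates. Smoothing for positional effects was applied to HCC1569 values only.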

[2] = test system: TDF; test: as above
Outline: as §1

[3] = test system: TDF; test: H1.0 immunofluorescence intensity relative to DMSO (% of DMSO); higher = stronger H1.0 induction, active = 120 or more
Outline: as §1

[4] = test system: HCC1569; test: H1.0 immunofluorescence intensity relative to DMSO (% of DMSO); higher = stronger H1.0 induction, active = 140 or more
Outline: as §1
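Wherever H1.0 immunofluorescence intensity relative to DMSO is given: TDF is a line of transformed human dermal fibroblasts of mesenchymal origin.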
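Wherever cell number relative to DMSO is given: TDF denotes transformed human dermal fibroblasts of mesenchymal origin.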

SMILES	cell number [1]	cell number [2]	H1.0 immunofluorescence intensity [3]	H1.0 immunofluorescence intensity [4]
CN(C)CC(=O)Nc1ccc2[nH]c(=O)c3ccccc3c2c1.Cl.O	101	99.1	97.4 (inactive)	91.3 (inactive)
CC1=NC(=NNc2ccc(S(=O)(=O)[O-])cc2S(=O)(=O)[O-])C(COP(=O)([O-])[O-])=C(C=O)C1=O.[Na+].[Na+].[Na+].[Na+]	102	103	90.1 (inactive)	97.3 (inactive)
COC(=O)C1=C(C)NC(C)=C(C(=O)OCCCN2CCC(c3ccccc3)(c3ccccc3)CC2)C1c1cccc([N+](=O)[O-])c1 (configuration not stated) [Niguldipine]	88.2	99	98.5 (inactive)	126 (inactive)
OCCn1cc(-c2cnc3nnn(Cc4ccc5ncccc5c4)c3n2)cn1	99.6	98.7	99 (inactive)	99.8 (inactive)
CCN1CCCC1CNC(=O)c1cc(S(N)(=O)=O)ccc1OC (single isomer, unassigned; (-)) [(-)-Sulpiride]	99.4	101	90.9 (inactive)	98.5 (inactive)
Cn1c(NCCN(CCO)CCCc2ccc([N+](=O)[O-])cc2)cc(=O)n(C)c1=O [Nifekalant]	101	99.4	96.3 (inactive)	100 (inactive)
CCCCCC(O)C=CC1C(O)CC(O)C1CC=CCCCC(=O)O (racemic)	106	105	88.4 (inactive)	99.4 (inactive)
CCn1cc(C(=O)O)c(=O)c2cc(F)c(N3CCNC(C)C3)c(F)c21.Cl (configuration not stated) [Lomefloxacin hydrochloride]	101	102	92.2 (inactive)	92.9 (inactive)
Cl.c1ccc2c(c1)CCCC2C1=NCCN1 (configuration not stated) [Tetrahydrozoline hydrochloride]	101	98.1	89.8 (inactive)	98.3 (inactive)
CC(O)C(=O)C1=Nc2c([nH]c(N)nc2=O)NC1 (configuration not stated) [Sepiapterin]	105	113	97.4 (inactive)	99.1 (inactive)
CN(CC=CC#CC(C)(C)C)Cc1cccc2ccccc12.Cl	96.4	105	101 (inactive)	98.4 (inactive)
O=C1C(=Cc2ccc(O)c(O)c2)Oc2cc(O)ccc21 [Sulfuretine]	98	102	93.3 (inactive)	99.9 (inactive)
COc1ccccc1N1CCN(CCN2C(=O)CC3(CCCC3)CC2=O)CC1.Cl.Cl [BMY 7378 dihydrochloride]	98.3	98.9	90.3 (inactive)	89.9 (inactive)
CCCCCCCCCCCCCCSCC(=O)O [Tetradecylthioacetic acid]	104	107	85.8 (inactive)	102 (inactive)
O=C(O)CCCC(O)C=CC=CC=CC(O)CC=CCCCCCO (configuration not stated) [20-Hydroxy-leukotriene B4]	100	101	95.2 (inactive)	108 (inactive)
NC(N)=NCc1cccc(I)c1.NC(N)=NCc1cccc(I)c1.O=S(=O)(O)O [m-Iodobenzylguanidine hemisulfate]	109	98.8	98.1 (inactive)	98.4 (inactive)
CCSC(N)=Nc1ccc(C(F)(F)F)cc1.Cl [TFPI hydrochloride]	79.3	90.8	99.6 (inactive)	132 (inactive)
CC1(C2CCCC2)Cc2cc(OCC(=O)O)c(Cl)c(Cl)c2C1=O (configuration not stated)	103	107	91.9 (inactive)	84.5 (inactive)
COc1ccc(S(=O)(=O)Nc2nc(-c3cccc([N+](=O)[O-])c3)cs2)cc1OC	102	92.4	102 (inactive)	97.7 (inactive)
Cc1ccc([N+](=O)[O-])cc1S(=O)(=O)N(C)N=Cc1cnc2ccc(Br)cn12	52	11.6	111 (inactive)	104 (inactive)
CC(C)COCC(CN(Cc1ccccc1)c1ccccc1)N1CCCC1.Cl (configuration not stated) [Bepridil.HCl]	102	103	93.1 (inactive)	99.1 (inactive)
C=C(C)C1CC=C(C(=O)O)CC1 (configuration not stated) [Perillic acid]	102	98.7	96.4 (inactive)	92.9 (inactive)
CS(=O)(=O)c1ccc(C(O)C(COC(=O)CN)NC(=O)C(Cl)Cl)cc1 (configuration not stated) [Thiamphenicol glycinate]	105	96.1	98.4 (inactive)	106 (inactive)

— the supplement of paper PMC7156485
